Molecules are shown by their SMILES. The panel holds about 83,000 compounds, 20% with a hit somewhere; the sample as a whole holds those more often.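 Interpretation: 100, growth as untreated; towards 0, rising growth inhibition; 0, no net growth; 0 to -100, cell death. Compounds scoring below 10 were considered active.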 Values without a mark were called inactive. The source made the active and inactive calls.

In PubChem BioAssay (NCI) one finds growth data, which are given here for 33 compounds.

In the test the test system is EKVX NSCLC. The test is described as follows: NCI-60 one-dose screen, 48 h (100 = growth as untreated, 0 = no growth, -100 = all killed). Conditions: 10 µM unless noted.
Turning to `Cn1cc(-c2csc(-c3ccc(Cl)cc3)n2)c2cccnc21`, the growth was -14.4% [100 µM] (active).
For `COc1cc(-c2nc(SCCC(C)C)nc(Nc3ccccc3Cl)c2C#N)cc(OC)c1OC`, the growth was 93.3%.
With `CCn1c(=S)[nH]c2c(=O)n(C)c(=O)n(C)c21`, the growth is 95.1%.
In the case of `c1ccc(CNc2c3ccccc3nc3ccccc23)cc1` it was 48.1%; in that of `COCCn1c(-c2csc(-c3cn(C)c4ccc(OC)cc34)n2)cc2cccnc21`, 58.5%; in that of `CCOC(=O)CSc1ncnc2c1c(-c1ccccc1)c(-c1ccccc1)n2-c1ccc(C)cc1`, 43.9%.
For the compound `COc1cc2oc(-c3cccc(NC(=O)c4cccc(Br)c4)c3)cc(=O)c2c(OC)c1OC`, the growth is 61.3%.
The result for `Cc1ccc(Cl)cc1Nc1nc(C(F)(F)F)ccc1C(=O)N/N=C/c1cccnc1` reads 12.7%; that for `Cn1c(=O)c2c(nc(NC3=NS(=O)(=O)c4ccccc43)n2CC(=O)N2CCc3ccccc32)n(C)c1=O`, 102%.
The result for `Cc1cccc(Cl)c1NC(=O)c1ccc2nc(NC(=O)NCCN(C)C)sc2c1` reads 104%; that for `CCOC(=O)c1c(C)nc2c(c1N)CC(=O)N2Cc1cc(F)cc(Cl)c1`, 85.3%; that for `COC(C(=O)[C@@H](O)[C@@H](C)O)[C@@H]1Cc2cc3cc(O[C@H]4C[C@@H](O[C@H]5C[C@@H](O)[C@H](O)C(C)O5)[C@H](O)C(C)O4)cc(O)c3c(O)c2C(=O)[C@H]1O[C@H]1C[C@@H](O[C@H]2C[C@@H](O[C@H]3C[C@@H](OC)[C@H](O)C(C)O3)[C@@H](O)C(C)O2)[C@H](O)C(C)O1` (stereo partly drawn), 68.4%.
In the case of `CN([O-])c1nc(N(C)[O-])nc(N2CCOCC2)n1.CN([O-])c1nc(N(C)[OH2+])nc(N2CCOCC2)n1.[Fe+3]` it was 14.5% [100 µM].
`CCOP(=O)(OCC)c1nc(-c2ccccc2)oc1NCc1cccnc1`: the growth is 104%.
The result for `CCn1c(SCC(=O)c2ccc(Br)cc2)nnc1-c1ccncc1` reads 102%; that for `CCCCNc1ccc(C#N)c(OCCN(CC)CC)c1`, 98.7%; that for `N#Cc1c(-c2ccc(Cl)cc2)nc(NN=Cc2cccc(O)c2)nc1N1CCOCC1`, 66.6%.
The result for `CS(=O)(=O)Nc1cc(-c2ccc3ncnc(Nc4c(Cl)ccc5c4OCO5)c3c2)cnc1Cl` reads -34.1% (active); that for `Fc1cccc(CNc2c3ccccc3nc3ccccc23)c1F`, 62.9%; that for `COC(=O)CNC(=O)[C@H](Cc1ccccc1)NCc1ccncc1`, 99.5%.
The result for `O=C(NCCCN1CCOCC1)c1cccc(N2C(=O)/C(=C/c3ccc(F)cc3)SC2=S)c1` reads 88.5%; that for `O=[N+]([O-])/C(=C/C=C/c1ccccc1)c1ccccc1`, 92.7%; that for `Cn1cc(-c2csc(-c3c[nH]c4ccc(Br)cc34)n2)c2cnccc21`, -78.3% (active).
As for `C=C(C)[C@@H]1CC[C@]2(C(=O)N3CCN(C)CC3)CC[C@]3(C)[C@H](CC[C@@H]4[C@@]5(C)CC(=C/c6ccncc6)/C(=N/O)C(C)(C)[C@@H]5CC[C@]43C)[C@@H]12`, the growth is 84.6%.
In the case of `COc1cc(N2C(=O)[C@H](O)C2c2ccc(SC)cc2)cc(OC)c1OC` (stereo partly drawn) it was 36.7%; in that of `CCCCC(=O)c1ccco1`, 98.7%; in that of `C=C(C)[C@@H]1CC[C@]2(C)[C@H](CC=C3[C@@H]4[C@H](C)[C@@H](C)CC[C@]4(CO)CC[C@]32C)[C@@]1(C)CCCN`, 74.1%.
With `COc1ccc2[nH]cc(-c3nc(-c4c[nH]c5ccncc45)cs3)c2c1`, the growth was 10.8%.
The result for `Oc1ccc(CN2CCC(N3CCCCC3)CC2)c2cccnc12` reads 45.6%; that for `CC(C)(C)c1cc(-c2nc3ccc(N4CCN(S(C)(=O)=O)CC4)cc3[nH]2)cc(C(C)(C)C)c1O`, 101%; that for `COc1ccc2c(c1)c(-c1noc(C(=O)c3cn(C)c4ccc(Br)cc34)n1)cn2C`, 114%.
The result for `C[C@H](NC(=O)[C@@H](C)N)[C@H](Oc1ccc2c(cnn2-c2ccc(F)cc2)c1)c1ccc2c(c1)OCCO2` reads 43.5%; that for `C=C(C)[C@@H]1CC[C@]2(C(=O)O)CC[C@]3(C)[C@H](CC[C@@H]4[C@@]5(C)C[C@@H](Cc6cn(CCO[C@@H]7O[C@H](COC(C)=O)[C@H](OC(C)=O)[C@H](OC(C)=O)[C@H]7OC(C)=O)nn6)[C@H](O)C(C)(C)[C@@H]5CC[C@]43C)[C@@H]12`, 72%.
